Screening results (PubChem BioAssay)
Pol kappa inh: blocks human DNA polymerase kappa activity; Potency, µM (top dose mostly 107 µM), usual class: inhibitors; 400,000 tested, 0.53% active; AID 588579; purified Pol kappa, fluorescent DNA synthesis assay, 10 min; Q9UBT6
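10 nM Pol kappa was preincubated with compounds for 15 min at room temperature. Reaction started with 50 nM (final) substrate. Fluorescence read kinetically at 0 and 10 min.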
WRN inhibitor: blocks human WRN helicase | AID 651768 | WRN helicase unwinding, fluorescent forked duplex, kinetic | Q14191 | Potency, µM (titrated, usually from 114 µM), usual class: inhibitors | 360,000 tested, 0.46% active; note: nearly all actives have a fitted effect of over 55% in size
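Kinetic red-fluorescence monitoring (525/598 nm) tracks WRN helicase activity after 100 nM fluorophore-quencher forked duplex and 2 mM ATP are added to 20 nM enzyme pretreated 15 min at room temperature with compound.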
Pol eta inh: DNA polymerase eta (human) inhibition. Q9Y253. recombinant Pol eta, fluorescent DNA replication assay. Potency, µM (series often up to 114 µM), most hits filed as inhibitors. 390,000 tested, 1.2% active
Target sequence (Q9Y253 whole entry, looked up): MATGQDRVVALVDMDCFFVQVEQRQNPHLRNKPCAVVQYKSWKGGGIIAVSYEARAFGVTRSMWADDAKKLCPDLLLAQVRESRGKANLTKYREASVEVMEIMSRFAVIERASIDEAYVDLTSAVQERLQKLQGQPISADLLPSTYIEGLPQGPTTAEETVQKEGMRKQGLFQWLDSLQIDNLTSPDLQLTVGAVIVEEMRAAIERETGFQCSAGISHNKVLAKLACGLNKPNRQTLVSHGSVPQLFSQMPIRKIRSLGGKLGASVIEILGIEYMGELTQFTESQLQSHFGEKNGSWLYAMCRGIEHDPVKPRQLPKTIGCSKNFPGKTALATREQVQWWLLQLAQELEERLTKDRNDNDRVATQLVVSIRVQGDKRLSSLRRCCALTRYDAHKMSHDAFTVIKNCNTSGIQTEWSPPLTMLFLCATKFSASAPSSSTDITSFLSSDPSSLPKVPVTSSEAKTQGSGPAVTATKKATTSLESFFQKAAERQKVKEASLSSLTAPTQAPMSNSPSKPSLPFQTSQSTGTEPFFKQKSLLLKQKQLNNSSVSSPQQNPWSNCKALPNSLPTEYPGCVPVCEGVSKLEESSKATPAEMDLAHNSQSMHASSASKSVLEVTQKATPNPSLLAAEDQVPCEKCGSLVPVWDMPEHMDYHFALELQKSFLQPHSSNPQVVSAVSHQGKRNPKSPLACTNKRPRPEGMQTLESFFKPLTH
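Pol eta (10 nM) was preincubated with compounds for 15 min at room temperature, after which fluorescent replication substrate (50 nM final) was added to start the reaction. Fluorescence was read kinetically at 0 and 10 min.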
POLI inh: blocks human DNA polymerase iota activity; Pol iota fluorescent replication assay, 10 min; Potency, µM (doses to about 115 µM), usual class: inhibitors; 390,000 tested, 1% active; AID 588590
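Fluorescent replication assay read twice, at 0 min and 10 min after adding 50 nM (final) substrate. Enzyme (10 nM) and compounds were first incubated 15 min at room temperature; enzyme-free buffer wells were negative controls.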
POLB inh: blocks human DNA polymerase beta activity; P06746; Pol beta primer extension/strand displacement, fluorescence kinetic; Potency, µM (titrated, usually from 114 µM), actives largely listed as inhibitors; 340,000 tested, 1.3% active
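Kinetic readout of DNA synthesis with strand displacement by Pol beta. Compound and 10 nM enzyme sit 15 min at room temperature; 50 nM substrate starts the reaction, read immediately and at 10 min.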
Each line names hits and unclear results; the compound was inactive in the other large screens. Compounds with a hit are over-represented: about 2.3% of the library has one in this group of screens. Calls come from the whole dose curve; as a rule, active = well fitted curve in the direction sought with a large enough effect; inconclusive = small, poorly fitted or top-dose-only effect, or another doubt; inactive = no such curve, though single readings can be large; an effect the other way counts as inactive or inconclusive.

COc1cc(-c2nnc(COC(=O)c3ccc([N+](=O)[O-])o3)o2)cc(OC)c1OC	Pol eta inh 79µM (no result: Pol kappa inh, POLI inh, POLB inh)
COC(=O)c1ccc(Cn2c(O)c(N=NC(N)=S)c3ccccc32)o1	Pol kappa inh inconclusive, Pol eta inh 50.1µM, POLI inh 31.6µM, POLB inh inconclusive
C=CCn1c(SCC(C)=O)nc2scc(-c3ccco3)c2c1=O	Pol kappa inh inconclusive, WRN inhibitor inconclusive, Pol eta inh 39.8µM, POLI inh inconclusive, POLB inh 10µM
Cc1ccc(Cl)cc1N1CCN(C(=O)CCS(=O)(=O)c2ccc3c(c2)oc(=O)n3C)CC1	POLI inh inconclusive (no result: WRN inhibitor)
Cc1ccc(-c2nc3ccccc3[nH]2)cc1NC(=O)COc1cccc(C)c1C	POLI inh 89.1µM (no result: WRN inhibitor)
O=C(Nc1ccc2oc(-c3ccncc3)nc2c1)c1ccccc1	none
C/C(=N\Nc1nc2ccccc2c(=O)n1O)c1ccco1	Pol eta inh inconclusive, POLI inh 17.8µM, POLB inh inconclusive
CCN(CC)C(=O)CC(c1ccc(N(C)C)cc1)c1c(OC)cc(OC)c2ccc(=O)oc12 (stereo unspecified)	POLI inh inconclusive
O=[N+]([O-])c1ccccc1S(=O)(=O)N1CCN(c2nc(-c3cccs3)nc3ccccc23)CC1	none (no result: WRN inhibitor, Pol eta inh, POLB inh)
Cc1c(Cl)cccc1NS(=O)(=O)c1ccc(-c2cnc(C3CC3)o2)cc1	POLB inh inconclusive (no result: WRN inhibitor)
Cc1cccc(NC(=O)NNC(=O)c2cc3ccccc3cc2O)c1C	Pol kappa inh inconclusive, POLI inh 50.1µM, POLB inh 35.5µM
COc1cc(/C=C(\C#N)C(=O)NCCc2ccccc2)cc(OC)c1O	none
CCc1ccccc1Nc1nn2c(=O)c3ccc(C(=O)NCc4ccccc4Cl)cc3nc2s1	POLI inh inconclusive (no result: WRN inhibitor)
CC(=O)NC1CCCC1C#N (stereo unspecified)	none (no result: WRN inhibitor, Pol eta inh, POLB inh)
O=C(CSc1nc2sc3c(c2c(=O)n1-c1ccccc1)CCCC3)N/N=C/c1ccccc1C(=O)O	Pol eta inh 50µM, POLI inh inconclusive, POLB inh inconclusive
Cc1ccc2cc(CN(Cc3ccc4c(c3)OCO4)Cc3nnnn3Cc3ccco3)c(=O)[nH]c2c1	none
COc1ccc2nc(NNC(=O)c3cc(=O)c4ccccc4o3)sc2c1	Pol eta inh 79µM, POLB inh inconclusive
C[C@@H]1NC(=O)c2cc([N+](=O)[O-])cc(I)c2OCC[C@@H](C(=O)NC(CC(=O)O)C(N)=O)NC(=O)[C@H](CCC(=O)O)NC1=O (stereo partly specified)	Pol kappa inh inconclusive, Pol eta inh 17.8µM, POLI inh inconclusive
Cc1ccccc1NC(=O)/C(C#N)=C\c1cccnc1	none
N#Cc1cccc(S(=O)(=O)N2CCN(c3nc(-c4cccs4)nc4ccccc34)CC2)c1	none (no result: WRN inhibitor, Pol eta inh, POLB inh)
Cc1ccc(NC(=O)/C(C#N)=C(\N)C(Cl)(Cl)Cl)nc1	Pol eta inh 45µM
O=C(CSc1oc(-c2ccco2)nc1S(=O)(=O)c1ccc(Cl)cc1)c1ccc(Cl)cc1	Pol kappa inh 50.1µM, POLI inh inconclusive (no result: WRN inhibitor)
c1ccc(-c2ccc(OCCN3CCCC3)cc2)cc1	none (no result: WRN inhibitor, Pol eta inh, POLI inh, POLB inh)
O=C(O[C@H]1[C@H](Cc2ccccc2)NS(=O)(=O)[C@H]2CC3C=C[C@]12O3)c1ccc(Br)cc1	none (no result: WRN inhibitor, Pol eta inh, POLB inh)
O=C(Cn1cc(COc2ccccc2C(F)(F)F)nn1)c1ccc(O)cc1	POLI inh 5.01µM (no result: POLB inh)
O=C(Cn1cc(COc2ccc(Br)cc2[N+](=O)[O-])nn1)c1ccc(O)cc1	POLI inh 4.47µM (no result: POLB inh)
COc1ccc(C2CC(c3ccccc3)Oc3cc(C)c(Cl)c(C)c32)cc1 (stereo unspecified)	none (no result: WRN inhibitor, Pol eta inh, POLB inh)
CC1CN(S(=O)(=O)c2cccc(C(=O)OCCOc3ccccc3)c2)CC(C)O1 (stereo unspecified)	none (no result: POLB inh)
CCOc1cccc(NC(=O)/C(C#N)=C/c2cccnc2)c1	none
COc1ccc(OC)c(/C=C/c2sc3ccccc3[n+]2C)c1	none (no result: WRN inhibitor, Pol eta inh, POLB inh)
NCCCC[C@H](NC(=O)[C@H](CS)NC(=O)[C@@H](N)Cc1cnc[nH]1)C(=O)N[C@@H](Cc1ccccc1)C(=O)N[C@@H](Cc1c[nH]c2ccccc12)C(=O)N[C@@H](Cc1c[nH]c2ccccc12)C(=O)O	none (no result: WRN inhibitor, Pol eta inh, POLI inh, POLB inh)
Cc1ccccc1CNC(=O)c1ccc(NC(=O)c2nsc3ccccc23)cc1	none (no result: WRN inhibitor)
CNc1ccc(Br)cc(C(=O)/C=C/c2ccc(OC)cc2OC)c1=O	Pol kappa inh inconclusive, WRN inhibitor inconclusive, Pol eta inh 45µM, POLI inh 11µM, POLB inh inconclusive
CCCCNC(=O)NS(=O)(=O)c1ccc(CO)cc1	none (no result: WRN inhibitor, Pol eta inh, POLI inh, POLB inh)
Cc1nn(CCCC(=O)NCc2ccccc2Br)c(=O)c2c1sc1ccccc12	none (no result: WRN inhibitor)
Cc1ccc(NC(=O)CN2CCSc3ccc(S(=O)(=O)N4CCCC4)cc32)cc1C	none (no result: WRN inhibitor)
